Data published in PubChem BioAssay AID488913 (National Center for Advancing Translational Sciences (NCATS), 2010).
Records with an inconclusive call do not appear. Activity calls are given as the source filed them. Calls come from the whole dose curve; as a rule, active = well fitted inhibition curve with a large enough effect; inconclusive = small, poorly fitted or top-dose-only effect, or effect the other way; inactive = no such curve, though single readings can be large or run the other way.

Assay: Confirmation Concentration-Response Assay for lipid storage modulators: for probe SAR
Details: Drosophila S3 cells, BODIPY lipid droplet fluorescence, 18-24 h; series mostly up to 46.1 µM
Source text: NIH Molecular Libraries Probe Production Centers Network [MLPCN] NIH Chemical Genomics Center [NCGC] MLPCN Grant: 1 R03 MH085686-01 Assay Submitter (PI): Beller, Mathias; Max-Planck-Institut fur Biophysikalische Chemie NCGC Assay Overview: Storing lipids as a reservoir for energy or the anabolism of elementary metabolites is a common feature of probably all cells and is conserved from bacteria to humans. The universal cellular lipid storage organelle is the so-called lipid storage droplet (LD). Although ubiquitous, LDs share a simple structure composed of a hydrophobic core that harbors the storage lipids, which is shielded by a droplet-specific phospholipid monolayer to which proteins are attached. The current model of LD biogenesis involves an incorporation of the lipid core into the membrane leaflets of the endoplasmic reticulum (ER) followed by a subsequent budding-like maturation of a LD, which ultimately pinches off. Once released, LD volume can increase by localized lipogenesis or fusion of existing droplets. Storage lipids are re-mobilized enzymatically by lipase activity. Lipase regulation in the adipocyte is heavily studied and involves multiple components including catecholamine signaling, the LD-associated proteins Perilipin and comparative gene identification-58 (CGI-58) and at least two lipases named hormone sensitive lipase (HSL) and adipocyte triglyceride lipase (ATGL). LD regulation outside of the adipocyte is poorly understood and only few components are known. However, there is an urgent need to learn more about ectopic fat depots as mislocalized storage of lipids, for example in the liver or muscle, is an eminent health problem associated with insulin resistance or the metabolic syndrome. We developed a laser-scanning cytometer assay to enable 1,536-well screening and combined the results of the small molecules screen with an RNAi database based on lipid storage.
We dispensed 4 uL of cells at 1.25 x 10^6 cells/mL into LoBase Aurora COC 1,536-well plates (black walled, clear bottom) with a bottle-valve solenoid-based dispenser (Aurora) to obtain 5,000 cells/well. Triacsin C (Sigma-Aldrich T-4540), an inhibitor of long-chain fatty acyl CoA synthetase that blocks synthesis of triglycerides, was used as a positive control for lipid under-storage. A total of 23 nL of compound solution of different concentrations were transferred to the assay plates using a Kalypsys pin tool equipped with a 1,536-pin array containing 10-nL slotted pins (FP1S10, 0.457-mm diameter, 50.8 mm long; V&P Scientific). One microliter of oleic acid (400 uM) was added, and the plate was lidded with stainless steel rubber gasket lined lids containing pinholes. After 18-24 h incubation at 24 degree Celsius and 95% humidity, 4 uL of the dyes BODIPY 493/503 (Molecular Probes) and the Cell Tracker Red CMTPX dye (Molecular Probes) were added to the wells to stain lipid droplets and enumerate cell number, respectively. Fluorescence was detected by excitation of the fluorophores with a 488-nm laser on an Acumen Explorer (TTP Lab Tech). The total intensity in channel 1 (500-530 nm) reflected lipid droplet accumulation. Cells were detected using channel 3 (575- 640 nm) with 5-um width and 100-um depth filters. The ratio of the total intensity in PMT channel 1 over total intensity of channel 3 was also calculated. Percent activity was computed relative to an internal control (100% inhibited lipid droplet deposition due to the presence of 20 uM Triacsin C), which was added to 32 wells/plate.

Potency, inactive:
CCOc1ccc(CCNC(=O)c2cccs2)cc1OCC
CCOc1ccc(CCNC(C)=O)cc1OCC
COc1ccc(-c2csc(NC(=O)CSc3nnc(NC4CC4)s3)n2)cc1OC
CCn1c(C(=O)NCCc2ccc(OC)cc2)cc2sccc21
COc1ccc(NC(=S)N2CCN(c3cccc(Cl)c3)CC2)c(OC)c1
O=C(NCCc1ccc2c(c1)OCO2)c1cc2sccc2n1Cc1ccccc1
O=C(NCCc1ccc(O)c(O)c1)c1cc2sccc2n1Cc1ccccc1
O=C(Cc1cccs1)Nc1nc(-c2ccc3c(c2)CCC3)cs1
CCOC(=O)C1CCN(C(C)C(=O)NC(=O)NC2CCCCC2)CC1 (stereo not given)
Cc1ccc(-c2cnc(SCC(=O)Nc3nccs3)n2Cc2ccco2)cc1
O=C(NC1CCCCC1)NC1(C(=O)N2CCCC2)CCCCC1

Potency, active:
Cn1c(=O)n(-c2ccc(C(C)(C)C#N)cc2)c2c3cc(-c4cnc5ccccc5c4)ccc3ncc21 1.12 µM
O=C(CSc1nnc(NCc2ccccc2)s1)Nc1nc(-c2ccc(F)c(F)c2)cs1 1.25 µM
CC(C)(C)OC(=O)NC1CCCc2c1cnn2-c1ccc(F)cc1F (stereo not given) 0.888 µM
CC1=C(C(=O)NC2CCCc3c2cnn3-c2ccc(F)cc2F)OCCO1 (stereo not given) 0.0158 µM
COc1ccc(CCNC(=O)c2cc3sc(C)cc3n2C)cc1OC 2.81 µM
CC1(C)CCC(c2ccc(Cl)cc2)=C(CN2CCN(c3ccc(C(=O)NS(=O)(=O)c4ccc(N[C@H](CCN5CCOCC5)CSc5ccccc5)c(S(=O)(=O)C(F)(F)F)c4)cc3)CC2)C1 0.996 µM
O=C(NC1CCCc2c1cnn2-c1ccc(F)cc1F)c1cccc(Cn2cccn2)c1 (stereo not given) 0.125 µM
CCOc1ccc(CCNC(=O)c2cc3sccc3n2Cc2ccc(Cl)c(F)c2)cc1OCC 0.0063 µM
CCOc1ccc(CCNC(=O)c2cc3sccc3n2Cc2ccccc2)cc1OCC 0.0353 µM
O=C(NC1CCCc2c1cnn2-c1cc(F)cc(F)c1)c1ccc(F)cc1Cl (stereo not given) 2.23 µM
O=C(NC1CCCc2c1cnn2-c1ccc(F)cc1F)c1cccc(F)c1F (stereo not given) 0.315 µM
Cc1ccc(-n2ncc3c2CCCC3NC(=O)c2c(F)cccc2F)cc1C (stereo not given) 0.158 µM
Cc1cccc(Nc2nnc(SCC(=O)Nc3nc(-c4ccc(F)cc4)cs3)s2)c1 0.628 µM
O=C(NC1CCCc2c1cnn2-c1cc(F)cc(F)c1)c1cccc2nccnc12 (stereo not given) 3.45 µM
CCOc1ccc(CCNC(=O)c2cc3sc(Cl)cc3n2CC)cc1OCC 2.23 µM
CCOc1ccc(CCNC(=O)c2cc3sccc3[nH]2)cc1OCC 7.91 µM
CCOc1ccc(CCNC(=O)c2cc3sc(CC)cc3n2C)cc1OCC 1.22 µM
CCOc1ccc(CCNC(=O)c2cc3sccc3n2C(C)C)cc1OCC 0.0996 µM
COc1ccc(-c2csc(NC(=O)CSc3nnc(Nc4ccccc4)s3)n2)cc1 0.628 µM
COc1ccc(-c2csc(NC(=O)Cc3cccs3)n2)cc1 25 µM
CCOC(=O)C1CCN(C(=O)C2(NC(=O)Nc3ccccc3Cl)CCC2)CC1 2.81 µM
O=C(NC1CCCc2c1cnn2-c1ccc(F)cc1F)C1CC1 (stereo not given) 1.58 µM
COc1ccc(CCNC(=O)c2cc3sccc3n2Cc2ccc(Cl)cc2)cc1OC 0.194 µM
CCOc1ccc(CCNC(=O)c2cc3sccc3n2Cc2ccc(-n3cncn3)cc2)cc1OCC 0.177 µM
CCn1c(C(=O)NCCc2ccc(OC)c(OC)c2)cc2sc(Cl)cc21 9.71 µM
O=C(NC1CCCc2c1cnn2-c1ccc(F)cc1F)c1c(F)cccc1Cl (stereo not given) 3.53 µM
CCOc1ccc(CCNC(=O)c2cc3ccccc3n2C)cc1OCC 7.91 µM
CCOc1ccc(CCNC(=O)c2cccc(C(=O)c3ccccc3)c2)cc1OCC 15.8 µM
O=C(NC1CCCc2c1cnn2-c1ccccc1F)c1ccc2ncccc2c1 (stereo not given) 2.23 µM
